Screening results from PubChem.
14-3-3 Bad inh: disrupts binding of bovine 14-3-3 zeta to phospho-Bad peptide; TR-FRET 14-3-3zeta/Dy647-pBad peptide displacement, 1 h; inhibition, % at 21.7 µM; 220,000 tested, 0.71% active;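 active means inhibition above about 70%, limit read from the data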;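 further: 0% = full 14-3-3 plus peptide FRET controls and 100% = background without 14-3-3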
Target sequence (P63103 whole entry, looked up): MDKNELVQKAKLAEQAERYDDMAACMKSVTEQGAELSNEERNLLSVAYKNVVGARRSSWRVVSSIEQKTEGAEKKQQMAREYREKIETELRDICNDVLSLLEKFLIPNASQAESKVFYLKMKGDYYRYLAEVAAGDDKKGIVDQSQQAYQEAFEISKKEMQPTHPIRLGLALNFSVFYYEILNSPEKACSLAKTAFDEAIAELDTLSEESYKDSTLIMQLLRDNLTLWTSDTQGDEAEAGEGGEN
MLLE-PAM2 inh: blocks PAM2 peptide binding to the PABP1 MLLE domain | 360,000 tested, 0.36% active | P11940 | GST-MLLE / FITC-PAM2 fluorescence polarization | inhibition, % at 20 µM; in the data active means inhibition above about 35%, passing the limit was not always enough;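 further: plate controls were DMSO wells with GST-MLLE for no effect and wells lacking GST-MLLE protein for full effect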
eIF4E 4G PPI: eIF4E/eIF4G interaction inhibition in translation initiation | TR-FRET eIF4E-eIF4GI(517-606) binding, 2 h | inhibition, % at 21.7 µM | P63073+Q04637 | 220,000 tested, 0.37% active;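 active means inhibition above about 30%, limit read from the data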;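 further: 0% = full FRET control wells and 100% = background wells lacking eIF4GI fragment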
PABP polyA inh: blocks human PABP binding to poly(A) RNA; calls only at 35 µM; 290,000 tested, 1% active; fluorescence polarization; P11940;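 further: calls also rest on retests at 20 µM and on dose response follow-up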
eIF4H FP inh: inhibitors of RNA binding by human eIF4H | inhibition, % at 35 µM | 290,000 tested, 0.94% active | Q15056 | eIF4H fluorescence polarization binding assay;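 further: calls also rest on retests at 20 µM and on dose response follow-up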
Numbers without * were called inactive; i = inactive; ? = inconclusive; / = no result shown; + = active, no number; [ ] = dose if it differs, or a comment. The list is not random: actives were taken first. Their share in the collection is about 1.9%. Unless noted, how the calls were made is not given here.

SMILES | 14-3-3 Bad inh | MLLE-PAM2 inh | eIF4E 4G PPI | PABP polyA inh | eIF4H FP inh
O=C(COc1ccc(S(=O)(=O)N2CCOCC2)cc1)NCCc1ccc(Cl)cc1 | / | -14 | / | / | /
O=C(/C=C/c1cccs1)c1cc(Cl)ccc1O | -3 | 16 | 2 | i | -8
CCOC(=O)CSc1n[nH]c(-c2ccco2)n1 | 11 | -24 | -5 | i | -4
O=C(NC1=NCCS1)c1cccc2ccccc12 | -13 | -9 | 6 | i | -4
COc1ccc(CCNC(=O)CCS(=O)(=O)Cc2ccccc2C)cc1OC | / | 8 | / | i | -8
COc1cccc(CC(=O)Nc2ccc3c(c2)CCC3)c1 | / | -17 | / | i | 5
CC(=O)N1N=C(c2cccc([N+](=O)[O-])c2)OC1(C)CC(=O)Nc1ccccc1 (centres undefined) | 81*[fluorescence artefact?] | 12 | 24 | i | -12
O=c1[nH]nc(Sc2ccccc2)c(=S)[nH]1 | / | 45* | / | / | /
COc1ccc(C(=S)N2CCN(c3ccccc3C)CC2)cc1 | -6 | 42* | -2 | i | -6
COC(=O)c1ccc(CC(=O)c2c(C)cc(O)cc2O)o1 | -16 | 1 | 12 | + | 80*
C=CC[C@H](CC(=O)N(CCO)Cc1ccccc1)C(=O)N[C@H](COC(=O)[C@@H](CC=C)CC(=O)OC(C)(C)C)Cc1c[nH]c2ccccc12 | / | -8 | / | / | /
O=C(c1ccco1)N1CCN(C(c2cccs2)c2nnnn2C2CCCC2)CC1 (centres undefined) | 1 | -4 | -8 | i | -5
O=C1CN=C(Nc2ccccc2)N1Cc1cccs1 | 72* | 8 | 1 | i | -4
C=CCOc1ccc(CN(C)CC(=O)Nc2ccc3c(c2)CCC3)cc1 | 59 | -3 | 3 | i | 18
Cc1nn(CC(=O)Nc2ccc(S(=O)(=O)N(C)C)cc2)c(C)c1[N+](=O)[O-] | -5 | -12 | 3 | i | 1
O=C(O)c1ccc(NCc2cccc(Br)c2)cc1 | 2 | -1 | -1 | + | +
CCc1nc2ccc(C(=O)NCCCn3ccnc3)cn2c1N(CC)C(=O)NCCc1ccccc1 | / | 5 | / | / | /
C[n+]1ccccc1/C=C/c1ccc(C#N)cc1 | / | -93 | / | + | 41
COc1cc2[nH]c(=S)n(Cc3ccc(C)cc3)c(=O)c2cc1OC | 23 | -110 | 3 | i | 18
Cc1nnc(N2C(=O)C(O)=C(C(=O)c3ccco3)C2c2ccc(F)cc2)s1 (centres undefined) | 18 | 34 | -2 | i | ?
O=C(O)c1ccc(N2C(=O)/C(=C/c3ccc(-c4ccc([N+](=O)[O-])cc4)o3)C=C2c2ccccc2)cc1 | 94* | -81 | 76* | i | 33
O=C1CC(N2CCN(Cc3ccc4c(c3)OCO4)CC2)C(=O)N1c1cccc(Cl)c1 (centres undefined) | -13 | -1 | 66* | i | -9
Cc1cc2c(NCc3ccccc3)ncnc2s1 | / | 7 | / | i | -3
O=[N+]([O-])c1ccc(CSc2nc3ccccc3[nH]2)cc1 | -3 | -74 | -2 | + | -5
COc1ccccc1CNC(=O)c1cc(-c2ccccc2C)n(CC2CC(c3cccc([N+](=O)[O-])c3)=NO2)n1 (centres undefined) | / | 0 | / | / | /
SMILES | 14-3-3 Bad inh | MLLE-PAM2 inh | eIF4E 4G PPI | PABP polyA inh | eIF4H FP inh
O=C(O)c1cc(-c2ccco2)nn1-c1ccc(Cl)cc1 | 69 | -1 | 31* | i | 80
COc1cccc(OC)c1OCCNC(C)(C)C | 36 | -5 | 0 | i | -2
CCOC(=O)c1c(N=CN(C)C)c2cc([N+](=O)[O-])cnc2n1C | 2 | -3 | 2 | i | -5
O=C(O)c1ccc(NS(=O)(=O)c2ccc3c(c2)C2C=CCC2C(c2ccccc2F)N3)cc1 (centres undefined) | 29 | -13 | 13 | + | 97
COc1cccc(C(c2nnnn2Cc2ccc(F)cc2)N2CCC(C(N)=O)CC2)c1OC (centres undefined) | 77* | -13 | -10 | i | -3
O=C1C=C(C2OC(CO)C(O)C2O)C(=O)N1 (centres undefined) | / | 43* | / | / | /
Cc1ccccc1NC(=O)c1ccc(NC(=O)C2CCCO2)cc1 (centres undefined) | / | 12 | / | i | 0
CCCOc1ccc(Cc2nn3c(=O)/c(=C/c4ccco4)sc3nc2=O)cc1 | 1 | 2 | -17 | + | 84*
Cc1ccc(S(=O)(=O)CC(=O)c2cc(C)c(O)c(C)c2)cc1 | -4 | 6 | 4 | + | 2.8*
O=C(Cn1c2ccccc2c(=O)c2ccccc21)N/N=C/c1cc([N+](=O)[O-])ccc1N1CCCCCC1 | / | -67 | / | i | 35
CCC(=O)c1ccc(OCc2ccc(C(=O)OC)cc2)c(OC)c1 | 21 | 1 | 6 | i | -2
Cc1ccccc1-c1ccccc1CN1[C@@H](C(C)C)COCCS1(=O)=O | / | -24 | / | / | /
Cc1ccc(-n2c(-c3ccco3)nc3nc4ccccc4nc32)cc1F | -6 | -34 | -20 | i | 72
CCOC(=O)C1CCCN(Cc2ccccc2C)C1 (centres undefined) | 76* | -4 | -6 | i | 1
C=CCc1cccc(/C=N/c2ncccc2O)c1O | -4 | 1 | -1 | + | 70*
CN(C)N=C1c2cc(S(=O)(=O)N3CCOCC3)ccc2-c2ccc(S(=O)(=O)N3CCOCC3)cc21 | -2 | 10 | 0 | i | 6
COc1cc(/C=C/c2[nH]c(=O)[nH]c(=O)c2[N+](=O)[O-])cc([N+](=O)[O-])c1O | / | 24 | / | + | 59*
Oc1ccc(/C=N/Nc2nn3cnnc3c3ccccc23)cc1 | 1 | -11 | 98* | i | 6
CCCCCC(=O)Nc1ccccc1N1CCOCC1 | -15 | -18 | 11 | i | -2
Cc1nc(NC(=O)COC(=O)c2cccs2)c(Cl)cc1Cl | / | -9 | / | / | /
CCN(CCCNC(=O)C1CCN(S(=O)(=O)CC)CC1)c1cccc(C)c1 | -12 | 16 | -1 | + | 90*
COc1ccc(S(=O)(=O)N2CN(Cc3ccco3)c3nc4ccccc4nc32)cc1 | 6 | 3 | 7 | ? | ?
O=c1[nH]c(-c2ccccc2Cl)nc2c1sc(=S)n2-c1ccccc1 | 71* | -2 | 8 | i | -6
Cc1cccc(CNC(=O)Nc2nnc([C@H]3C[C@H](O)[C@@H](CO)O3)s2)c1 | / | 0 | / | / | /
COc1ccc2c(c1)c1ccc3c(c1n2C)C(=O)C=CC3=O | -3 | 49* | 3 | i | 5
CC1CCCN(C(=O)Cn2nnc(-c3ccccc3F)n2)C1 (centres undefined) | / | 5 | / | i | 7
Oc1ccc(C2=CSC3=NCCN23)cc1O | / | 15 | / | i | 4
CCOC(=O)C1(C)CCCN1C(=O)c1ccc(Cl)nc1 (centres undefined) | / | 0 | / | / | /
Fc1ccc(-n2c(-c3ccco3)nc3nc4ccccc4nc32)cc1 | -1 | -32 | 0 | + | 86*
C=CCSc1nc2c(c(=O)[nH]c(=O)n2C)n1C(C)C | -5 | 41* | 8 | i | 2
